According to PubChem BioAssay AID1850 (Southern Research Specialized Biocontainment Screening …, 2009):
In all, about 310,000 compounds went through this assay and about 1,000 (0.32%) were called active. Only a sample is shown. Potency and affinity values are given separately. Values without a mark were called inactive. How the calls were made is not given here.

test: Inhibition of PhoP regulon, Salmonella typhi GFP reporter cells, confirmation, 4 h (AID 1850); conditions: Salmonella Typhi PhoP-promoter GFP reporter, fluorescence, at 50 µM, hits give high values;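 further: 0% = induced wells with vehicle and 100% = uninduced wells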

| Structure (SMILES) | inhibition [%] |
| --- | --- |
| Clc1ccc(-c2c[n+](Cc3ccc(Br)cc3)c3n2CCCCC3)cc1 | 4.54 |
| Cc1ccc(C[n+]2cc(-c3ccc(Cl)cc3)n3c2CCC3)cc1 | 8.21 |
| Cc1ccc(-c2c[n+](Cc3cccc(Cl)c3)c3n2CCC3)cc1 | 9.09 |
| Clc1ccc(C[n+]2cc(-c3ccccc3)n3c2CCC3)cc1Cl | -4.76 |
| COc1ccc(NC(=S)NC(C)C(c2ccccc2)N2CCOCC2)cc1 (configuration not stated) | -8.71 |
| O=C(CNC(=O)Cc1ccc(Cl)cc1)NCC(=O)N1CCCCC1 | -7.52 |
| CCC(=O)Nc1c(C#N)c2nc3ccccc3nc2n1C1CCCCC1 | 0.26 |
| CC(=O)Nc1c(S(=O)(=O)c2ccccc2)c2nc3ccccc3nc2n1Cc1ccccc1 | -2.36 |
| C=CCn1c(NC(=O)c2ccc(Br)o2)c(S(=O)(=O)c2ccccc2)c2nc3ccccc3nc21 | 21.1 |
| CCCCn1c(NS(=O)(=O)c2ccc(C)cc2)c(C(=O)OCC)c2nc3ccccc3nc21 | -4.9 |
| Nc1c(S(=O)(=O)c2ccccc2)c2nc3ccccc3nc2n1C1CC1 | 0.22 |
| CCCCn1c(N)c(S(=O)(=O)c2ccc(C)cc2)c2nc3ccccc3nc21 | -6.91 |
| CCOC(=O)c1c(NS(=O)(=O)c2ccccc2)n(CCCOC)c2nc3ccccc3nc12 | -3.68 |
| CCCCCn1c(NC(=O)c2ccco2)c(S(=O)(=O)c2ccc(C)cc2)c2nc3ccccc3nc21 | -3.82 |
| CCOC(=O)c1c(C(=O)OCC)c(C)n(Cc2cc(OC)c(OC)c(OC)c2)c1C | -2.04 |
| COc1ccc(C(=O)N/N=C/c2c(C)nn(-c3ccccc3)c2OC)cc1 | -1.74 |
| CCn1c(SCC(=O)NCc2ccccc2)nnc1C(CO)NC(=O)c1ccccc1 (configuration not stated) | -10.3 |
| CCC(=O)c1ccc(N2CCN(C(=O)Cc3ccccc3)CC2)c(F)c1 | 18.2 |
| CCOC(=O)c1c(N)nn(C(C)=O)c1-c1ccccc1 | -5.98 |
| Cc1ccccc1OCC(=O)Nc1nnc(COc2ccccc2)s1 | -8.87 |
| CCCCn1c(SCC(=O)Nc2nnc(CC)s2)nc2ccccc2c1=O | -4.64 |
| O=C(N/N=C\c1ccc(Cl)s1)c1ccc(Cn2cccn2)o1 | -13.9 |
| C=C(C)c1cccc(C(C)(C)NC(=O)NCCCN2CCCC2=O)c1 | -0.97 |

| Structure (SMILES) | inhibition [%] |
| --- | --- |
| Cc1noc(C)c1CSCC(=O)N1CCN(c2ccc([N+](=O)[O-])cc2)CC1 | 2.46 |
| CCCCn1c(NC(=O)c2ccc(Br)o2)c(S(=O)(=O)c2ccccc2)c2nc3ccccc3nc21 | -28 |
| Cc1ccc(S(=O)(=O)c2c(N)n(CCCO)c3nc4ccccc4nc23)cc1 | 0.68 |
| CCc1ccc(C(=O)/C=C/c2ccc([N+](=O)[O-])o2)cc1 | -7.72 |
| O=[N+]([O-])c1ccc(/C=[N+](\[O-])[C@@H]2CCCC[C@@H]2/[N+]([O-])=C/c2ccc([N+](=O)[O-])o2)o1 | 7.15 |
| O=c1oc2cc(S(=O)(=O)NCCCO)ccc2c2ccc(S(=O)(=O)NCCCO)cc12 | 0.32 |
| Cc1cccc(NC(=O)c2cc3ccccc3o2)c1 | -8.7 |
| O=C(Nc1ccccc1)c1cc2ccccc2o1 | 21.6 |
| COc1ccc(Nc2cc(Nc3cc(OC)c(OC)c(OC)c3)ncn2)cc1 | 10.6 |
| Cc1ccc(NC(=O)CS(=O)CC(=O)Nc2ccc(N3CCOCC3)cc2)cc1Cl (configuration not stated) | 12.6 |
| CC(C(=O)c1ccc(Br)cc1)[n+]1cccc(NC(=O)c2ccccc2)c1 (configuration not stated) | 4.99 |
| CC(C(=O)c1ccc(-c2ccccc2)cc1)[n+]1cccc(C(N)=O)c1 (configuration not stated) | 5.49 |
| CC(=O)C1=C(C)OC(N)=C(C#N)C1c1cccnc1 (configuration not stated) | -13.9 |
| CCOC(=O)C1=C(c2ccccc2)OC(N)=C(C#N)C1c1cccnc1 (configuration not stated) | 9.75 |
| CCC(C)(C)n1nnnc1C(c1cc2cc(C)cc(C)c2[nH]c1=O)N1CCN(C(=O)c2ccco2)CC1 (configuration not stated) | 8.8 |
| COc1ccccc1C1/C(=C(\O)c2ccc3c(c2)OCCO3)C(=O)C(=O)N1CCCn1ccnc1 (configuration not stated) | 5.32 |
| CN1CCN(Cc2cc(Cl)c3cccnc3c2OC(=O)c2cccs2)CC1 | -8.42 |
| O=c1c(CN2CCN(c3ccccn3)CC2)coc2ccccc12 | -1.82 |
| CCOC(=O)N1CCN(Cc2ccc(O)c3ncccc23)CC1 | 1.82 |
| CCOC(=O)N1CCN(Cc2ccccc2Cl)CC1 | -4.15 |
| O=c1oc2ccccc2c(O)c1Cc1cc(Cl)c2cccnc2c1O | 10.9 |
| COCc1cc(CN2CCN(C)CC2)c(O)c2ncccc12 | 4.48 |
| COc1ccc2nc(N(CCN(C)C)C(=O)c3ccc(C(=O)c4ccccc4)cc3)sc2c1 | -16 |

| Structure (SMILES) | inhibition [%] |
| --- | --- |
| Cc1ccccc1CSCC(Nc1ccc(C(=O)O)cc1[N+](=O)[O-])C(=O)O (configuration not stated) | -0.8 |
| CCc1nnc(NS(=O)(=O)c2ccc(N3C(=O)C4CC=C(Cl)CC4C3=O)cc2)s1 (configuration not stated) | 5.39 |
| c1ccc(CNc2nc3ccccc3[nH]2)cc1 | -2.74 |
| COc1ccc2nc(NCc3ccccc3)[nH]c2c1 | 18.6 |
| Cc1cc([N+](=O)[O-])nn1CC(=O)N1CCOCC1 | 12.6 |
| Clc1ccc(C[n+]2c(-c3ccccc3)cc(-c3ccccc3)cc2-c2ccccc2)cc1 | 16.5 |
| c1ccc(-c2cc(-c3ccccc3)[n+](-c3ccccc3)c(-c3ccccc3)c2)cc1 | 19.1 |
| Cc1ccc(-c2cc(-c3ccccc3)cc(-c3ccccc3)[n+]2-c2ccccc2)cc1 | 20.6 |
| Fc1ccc(C[n+]2c(-c3ccccc3)cc(-c3ccccc3)cc2-c2ccccc2)cc1 | 11.1 |
| CCC1CCCCN1C(=O)c1cc(COc2ccc(-n3cncn3)cc2)on1 (configuration not stated) | -7.8 |
| CN(c1ccccc1C(=O)Nc1ccc(S(=O)(=O)N2CCCC2)cc1)S(C)(=O)=O | 9.12 |
| Cc1ccsc1/C=C(\C#N)C(=O)NCc1cccnc1 | -18.9 |
| CCOc1ccccc1NC(=O)c1oc2ccccc2c1NC(=O)C1CCCO1 (configuration not stated) | 0.28 |
| CCOC(=O)C1(Cc2cccc(F)c2)CCN(CC(O)CO)CC1 (configuration not stated) | 1.5 |
| CCOC(=O)C1CCN(Cc2cc(C(C)(C)C)c(O)c(C(C)(C)C)c2)CC1 | -7.6 |
| COc1ccc(OC)c(/C=N/NC(=O)c2[nH]ncc2Br)c1 | -1.03 |
| COc1ccc(/C=N/NC(=O)c2[nH]ncc2Br)c(OC)c1 | 4.69 |
| CC(=O)c1ccc(NC(=S)NCc2ccc(Cl)cc2Cl)cc1 | -6.96 |
| CCn1c(=S)sc2c(=O)n(CC(=O)Nc3ccc(Cl)cc3)c(C)nc21 | 1.24 |
| O=C(CN1CC[n+]2c(-c3ccccc3)csc21)c1ccc(Br)cc1 | 7.36 |
| O=C(CN1CC[n+]2c(-c3cccs3)csc21)c1ccc(Br)cc1 | -5.14 |
| C/C(=N/Oc1nc(C)cc(C)n1)c1ccccc1 | -15.4 |
| Cc1c(C)[n+](=O)c(-c2ccc(Br)cc2)c(C)n1[O-] | 4.2 |

| Structure (SMILES) | inhibition [%] |
| --- | --- |
| C[n+]1c(/C=C/c2ccc(O)cc2)ccc2ccccc21 | 10.8 |
| Cc1cc(/C=C2\SC(=O)NC2=O)c(C)n1-c1ccc(N(C)C)cc1 | -4.88 |
| CC[n+]1c(/C=C/c2ccc(N(C)C)cc2)ccc2ccccc21 | 1.34 |
| Cc1cc(/C=N/O)c(C)n1-c1ccccc1 | -9.52 |
| CC1(C)CC(=O)C(C(=O)Cc2ccccc2[N+](=O)[O-])C(=O)C1 | 2.13 |
| COc1cc2nc(Nc3ccc(C)c(Cl)c3)nc(N)c2cc1OC | 5.86 |
| CCOc1ccc(Nc2ncnc(N)n2)cc1 | 20.7 |
| Nc1nc(Nc2ccc(Cl)cc2)n[nH]1 | 1.12 |
| COc1ccc(Cl)cc1Nc1nc(N)c2ccccc2n1 | 2.43 |
| COc1cc2nc(Nc3ccc(C)c(C)c3)nc(N)c2cc1OC | -4.96 |
| COc1ccc(Nc2nc(C)c3ccccc3n2)cc1 | 1.01 |
| CCOc1ccc(Nc2nc(N)c([N+](=O)[O-])c(NCc3ccccc3)n2)cc1 | -9.51 |
| COc1ccc(Nc2nc(N)c3ccccc3n2)c(OC)c1 | 4.67 |
| CCOC(=O)CSc1nnc2n1C(C)(C)Cc1ccccc1-2 | 11.2 |
| Cc1cc2n(n1)C(c1ccco1)Nc1ccccc1-2 (configuration not stated) | -1.68 |
| COc1cc2ncnc(NCc3ccc(C)o3)c2cc1OC | 1.27 |
| CCOC(=O)N/N=C/c1ccccc1OCc1ccc(Cl)cc1 | 2.12 |
| O=c1[nH]c(C2CCCN(S(=O)(=O)c3ccccc3F)C2)nc2c1nnn2Cc1ccccc1Cl (configuration not stated) | 0.52 |
| CCN(CC)CC(=O)Nn1c(C)nc2c(ncn2-c2ccccc2)c1=O | 2.92 |
| CCCN(CCC)CC(=O)NCC1(c2ccccc2)CCOCC1 | 5.98 |
| CCOc1ccccc1NC(=O)c1cc(-c2cc(OC)c(OC)c(OC)c2)nc2ccccc12 | 6.2 |
| CC(=O)Nc1ccc(NC(=O)[C@H](C)NC(=O)c2ccco2)cc1 | 2.64 |
| CCOC(=O)c1oc2ccccc2c1COC(=O)CNC(=O)c1ccccc1OC | -8.98 |
